Spn PMK inh: blocks S. pneumoniae phosphomevalonate kinase. purified PMK, PK/LDH-coupled NADH absorbance 340 nm. inhibition, % at 10 µM. 0.49% of 65,000 active;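 active means top-ranked compounds by inhibition in the single 10 µM screen, taking a fixed number of the strongest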;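 further: 0% = full reaction with DMSO carrier and 100% = background rate without enzyme reaction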
Fluor 339 460: intrinsic fluorescence of library compounds, ex339/em460 – biochemical, MLSMR library, data from DPM-DC assay, artefact control, profiling panel | compound autofluorescence, ex339/em460 nm, NADH buffer; hits give high values; 1 = no-compound wells, NADH background | fluorescence fold increase at 10 µM | 5.5% of 65,000 active | AID 709;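 active means at 10 µM, mean starting fluorescence two-fold or more over control wells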;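 further: signal is the first read of a kinetic run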
Spn MK inh: blocks S. pneumoniae mevalonate kinase. purified MK, PK/LDH-coupled NADH absorbance 340 nm. inhibition, % at 10 µM. 0.48% of 65,000 active;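 active means ranked among the strongest by inhibition in the single 10 µM screen, a fixed top-ranked set picked for dose follow-up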
NADH enzymes: inhibition of NAD/NADH coupling enzymes, library profiling | IC50, µM (titrated, usually from 10 µM), without a hit: at the highest dose inhibition | 0.02% of 65,000 active | coupled PK/LDH NADH assays, four targets;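 active means single-dose screening hits from any of four coupled enzyme assays that gave an IC50 when retested across doses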;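 further: the DPM-DC format reads NADH fluorescence rather than 340 nm absorbance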
DPM-DC inhibit: inhibitors of Streptococcus pneumoniae diphosphomevalonate decarboxylase; purified DPM-DC, PK/LDH coupled NADH fluorescence; calls only at 10 µM; 0.49% of 65,000 active; AID 556;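 active means the 320 compounds with the highest percent inhibition in the single-dose primary screen, excluding strongly autofluorescent ones, cut at about 32% in these data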;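 further: kinetic rate of NADH fluorescence loss reporting ADP formed by the decarboxylase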
A340 absorber: compounds absorbing at 340 nm; 65,000 tested, under 10 active; fold change at 10 µM; compound absorbance at 340 nm, fold over control;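 active means at 10 µM dose, initial 340 nm absorbance at least 2 fold that of control wells; inactive means change under 2 fold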;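 further: initial absorbance extrapolated from kinetic A340 decline of NADH oxidation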
Starred values were filed as active, the others as inactive; i = inactive; . = no result given; + = active, no number; [ ] = another dose, or the depositor's remark. In the library only some 6.8% were active in any assay of this set; here they are far more common.

SMILES | Spn PMK inh | Fluor 339 460 | Spn MK inh | NADH enzymes | DPM-DC inhibit | A340 absorber
O=C(O)C1C2C=CC(C2)C1C(=O)NCCc1cccc(Cl)c1 (stereo not drawn) | 9 | 1.1 | 6 | 5% | i | 1.1
CCOc1ccc(-c2nc(C#N)c(N3CCN(CC)CC3)o2)cc1 | 8 | 2.4* | 1 | 5% | . | 1.1
CCOC(=O)N1CCN(C(=O)CCc2c(C)nc3c(c(C)nn3-c3ccc(C)c(C)c3)c2C)CC1 | 13 | 2.6* | 7 | 11% | + | 0.98
CCOC(=O)c1sc2nc(SCC(=O)NCc3ccco3)n(Cc3ccccc3)c(=O)c2c1C | 4 | 1.7 | 5 | 5% | + | 1
Cc1cccc(-c2c3c(=O)n(C)c(=O)n(C)c3cn2-c2ccccc2O)c1 | 0 | 2.6* | 11 | 10% | i | 1
O=C(CCn1c(=O)oc2ccccc21)NCCN1CCOCC1 | 13 | 0.99 | 3 | 3% | i | 0.99
COc1ccc(C2(O)CC3CCC(C2)N3c2nc(C)cc(C)c2C#N)cc1 (stereo not drawn) | 6 | 2.8* | 2 | 3% | i | 0.99
N=c1c(C(=O)NC2CCCC2)cc2c(=O)n3ccccc3nc2n1CCN1CCOCC1 | 0 | 1.9 | 10 | 5% | . | 1.1
O=C1CCC(c2ccccc2)N1C(=O)c1cccnc1 (stereo not drawn) | 0 | 1 | 17 | 2% | i | 1
Cc1nc2ccc(NC(=O)NCc3ccco3)cc2s1 | 9 | 1.1 | 5 | 2% | i | 0.99
CCO/C=C1\C(=O)N(c2ccccc2)C(=O)c2ccccc21 | 0 | 2.2* | 17 | 9% | . | 1.1
Cc1noc(C)c1S(=O)(=O)N(CCc1ccccc1)Cc1ccccc1 | 12 | 1.1 | 0 | 4% | i | 1
COc1ccc(CC(=O)N(Cc2cc3cc(OC)ccc3[nH]c2=O)C(C)C)cc1 | 8 | 2.6* | 7 | 11% | i | 1.1
COc1ccc(S(=O)(=O)C(C#N)c2nc3ccccc3nc2N2CCCCC2)cc1 (stereo not drawn) | 0 | 1.8 | 12 | 11% | i | 1.1
CCCCn1c(SCC(=O)NCc2ccccc2)nc2ccc(N3CCOCC3)cc2c1=O | 3 | 2.2* | 5 | 5% | i | 1
Cn1c2ccccc2c2c(C(=O)NCC3CCCO3)cn(C3CCCC3)c(=O)c21 (stereo not drawn) | 16 | 2.1* | 5 | 11% | . | 1.1
O=C(CCN1CCN(c2ccccc2F)CC1)Nc1ccc2c(c1)OCO2 | 12 | 1.4 | 11 | 13% | i | 1
NC(=O)c1nc(C2CCCCC2)nc2c1[nH]c(=O)n2-c1ccc(F)cc1 | 7 | 2.1* | 4 | 6% | . | 1
CS(=O)(=O)N(CCc1ccccc1)CC(=O)NCc1cccnc1 | 5 | 1 | 10 | 7% | i | 1
O=C(c1cc2c(=O)n3ccccc3nc2s1)N1CCOCC1 | 19 | 4.9* | 0 | 10% | . | 1.1
CCOC(=O)c1cc2c(=O)n3ccccc3nc2n(Cc2ccccc2Cl)c1=N | 1 | 2.3* | 0 | 1% | . | 1
Cc1nn(-c2ccccc2)c(C)c1C(=O)OCC(=O)c1c(N)n(CC(C)C)c(=O)n(C)c1=O | 9 | 1.1 | 0 | 2% | i | 0.99
Cc1cccc(NC(=O)CCCCCN2C(=O)c3ccccc3C2=O)n1 | 11 | 1.1 | 3 | 2% | i | 1
O=C(c1ccco1)N1CCC(c2ccccc2)C1 (stereo not drawn) | 11 | 1.1 | 6 | 6% | i | 1
Cc1cc(-c2cccnc2)c(C#N)c(SCC#N)n1 | 3 | 1.1 | 1 | 2% | i | 1
SMILES | Spn PMK inh | Fluor 339 460 | Spn MK inh | NADH enzymes | DPM-DC inhibit | A340 absorber
COc1ccc2c(-c3ccccc3)cc(N3CCOCC3)nc2c1 | 7 | 2.9* | 21 | 9% | i | 1
O=C(c1cc2nc(-c3ccco3)cc(C(F)(F)F)n2n1)N1CCc2ccccc2C1 | 30* | 2.2* | 10 | 20% | . | 1.1
COC(=O)c1cc(OC)c(OC)cc1NC(=O)c1cc(C)on1 | 5 | 1.1 | 16 | 7% | i | 1
CCOC(=O)Cc1c(C)nc2cc(-c3ccc(Cl)cc3)[nH]n2c1=O | 0 | 1.5 | 1 | 0% | i | 1.1
CCOc1nc(-c2ccc(OC)cc2)ccc1-c1noc(C)n1 | 8 | 3.8* | 6 | 7% | . | 1.2
COc1ccc(C(=O)Nc2ccc3oc(-c4cccc(F)c4)nc3c2)cc1OC | 12 | 2.1* | 8 | 10% | . | 1.1
C=CCOc1ccc2ccccc2c1CNc1ncn[nH]1 | 5 | 1.1 | 7 | 5% | i | 1
COc1ccccc1C1C(C(=O)c2cc3ccccc3o2)=C(O)C(=O)N1CCN1CCOCC1 (stereo not drawn) | 6 | 1.1 | 12 | 6% | i | 1.1
CC(C)Cc1cc(C(=O)O)n[nH]1 | 10 | 2* | 10 | 16% | i | 1
Cc1ccc2cc(CCNC(=O)CC(C)(C)C)c(=O)[nH]c2c1C | 5 | 2* | 10 | 8% | . | 1.1
COc1ccc2[nH]c(C(=O)O)c(CCNC(C)=O)c2c1 | 11 | 2.5* | 3 | 12% | i | 1
CCCCN(CCCC)CCn1cnc2c([nH]c3ccc(OC)cc32)c1=O | 11 | 2.3* | 0 | 2% | . | 1
CCn1ncc(C2=NOC(C(=O)NCc3ccc(Cl)cc3)C2)c1C (stereo not drawn) | 9 | 1.1 | 1 | 2% | i | 0.98
CCN1CCc2c(sc(N)c2C#N)C1 | 7 | 1.6 | 10 | 12% | i | 1
O=c1cc(C(F)F)oc2c1ccc1ccccc12 | 0 | 2.5* | 7 | 1% | . | 1
O=C(Nc1ccc2oc(=O)ccc2c1)c1ccco1 | 12 | 2.8* | 0 | 12% | i | 1.1
Cc1ccccc1-c1nnc2s/c(=C\c3ccc(N(C)C)cc3)c(=O)n12 | 9 | 1.1 | 5 | 5% | i | 1.1
C=CCOC(=O)Nc1c(C(=O)OC)[nH]c2ccccc12 | 0 | 1.4 | 1 | 0% | i | 1.1
Cc1cc(S(=O)(=O)N2CCC(NC(=O)C34CC5CC(CC(C5)C3)C4)CC2)ccc1-n1cnnn1 | 12 | 1.1 | 9 | 8% | i | 0.99
Cc1ccc2cc(CN(CCN3CCOCC3)C(=O)NCc3ccccc3)c(=O)[nH]c2c1C | 7 | 2.1* | 8 | 6% | i | 1.1
CC1=CC(c2ccccc2)n2nc(NS(=O)(=O)c3ccc(C)cc3)nc2N1 (stereo not drawn) | 9 | 2.2* | 7 | 8% | . | 1.1
CCOc1ccc(Nc2cc(C)nc(N3CCOCC3)n2)cc1 | 10 | 1 | 9 | 7% | i | 0.99
Cc1c(C(=O)OC(C)CCN(C)C)oc2ccccc12 (stereo not drawn) | 7 | 1.1 | 4 | 10% | i | 1
COc1cc2nc(C3CCC3)n(NC(=O)C3CCCC(OC)C3)c(=O)c2cc1OC (stereo not drawn) | + | 1 | 9 | 4% | i | 0.97

High-throughput results deposited in PubChem by SRMLSC.
